Source: PubChem BioAssay AID1159580 (chemical genetic matrix, 2015)
Where “and” joins values, the source holds several entries; their conditions need not be identical. Identical values can stand only once. The whole screen tested about 5,500 compounds, of which about 2,000 (36%) were called active. Not shown: some 18% with an inconclusive outcome. Rule as the data show it: active = normalized growth mostly below about 0.91 (no sharp cut-off); inconclusive = no clear call, values can overlap the other calls; inactive = mostly above about 0.92. The list shows a part of the results.

Assay: chemical genetic growth profiling, strain panel (AID 1159580);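 also: tested at 20 µM; growth read once vehicle control cultures reached saturation at 30 °C; 1 = growth at the plate median or of vehicle wells; lower values mean less growth of the strain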
Conditions: S. cerevisiae deletion strains, growth OD

Measured: normalized growth

CC(C)=CCc1c2c(c3occ(-c4ccc(O)c(O)c4)c(=O)c3c1O)C=CC(C)(C)O2
inactive: locus YAL021C, strain ccr4, stronger effect = lower value 0.95 | locus YAL026C, strain drs2, stronger effect = lower value 0.945 | locus YAL030W, strain snc1, stronger effect = lower value 0.961 | locus YBL061C, strain skt5, stronger effect = lower value 0.949 | locus YBR009C, strain hhf1, stronger effect = lower value 0.931 | locus YBR023C, strain chs3, stronger effect = lower value 0.937 | locus YBR171W, strain sec66, stronger effect = lower value 0.98 | locus YBR279W, strain paf1, stronger effect = lower value 0.956 | locus YCL011C, strain gbp2, stronger effect = lower value 0.944 | locus YCL016C, strain dcc1, stronger effect = lower value 0.961 | locus YCL069W, strain vba3, stronger effect = lower value 0.992 | locus YCR088W, strain abp1, stronger effect = lower value 0.997 | locus YDL005C, strain med2, stronger effect = lower value 0.988 | locus YDL040C, strain nat1, stronger effect = lower value 1 | locus YDL185W, strain tfp1, stronger effect = lower value 0.966 | locus YDR001C, strain nth1, stronger effect = lower value 1 | locus YDR137W, strain rgp1, stronger effect = lower value 1 | locus YDR159W, strain sac3, stronger effect = lower value 0.959 | locus YDR195W, strain ref2 1.01 | locus YDR297W, strain sur2, stronger effect = lower value 0.924 | locus YDR334W, strain swr1, stronger effect = lower value 0.969 | locus YDR335W, strain msn5, stronger effect = lower value 0.953 | locus YDR392W, strain spt3, stronger effect = lower value 0.782 | locus YEL003W, strain gim4, stronger effect = lower value 0.932 | locus YEL037C, strain rad23, stronger effect = lower value 0.977 | locus YEL061C, strain CIN8 (second series), stronger effect = lower value 0.999 | locus YER016W, strain bim1, stronger effect = lower value 0.989 | locus YER110C, stronger effect = lower value 0.981 | locus YER111C, strain swi4, stronger effect = lower value 0.939 | locus YER155C, strain BEM2 (second series), stronger effect = lower value 0.909 | locus YFR010W, strain ubp6, stronger effect = lower value 0.946 | locus YGL078C, strain dbp3, stronger effect = lower value 0.93 | locus YGL167C, strain pmr1, stronger effect = lower value 0.986 | locus YGL227W, strain vid30, stronger effect = lower value 1 | locus YGL240W, strain doc1, stronger effect = lower value 0.994 | locus YGL253W, strain hxk2, stronger effect = lower value 0.937 | locus YHR013C, strain ard1, stronger effect = lower value 0.947 | locus YHR027C, strain rpn1, stronger effect = lower value 0.932 | locus YHR079C, strain IRE1, stronger effect = lower value 0.926 | locus YHR142W, strain chs7, stronger effect = lower value 0.948 | locus YIL125W, strain kgd1, stronger effect = lower value 0.933 | locus YJL092W, strain hpr5, stronger effect = lower value 0.983 | locus YJL095W, strain BCK1 (second series), stronger effect = lower value 0.961 | locus YJL115W, strain asf1, stronger effect = lower value 0.999 | locus YJL129C, strain trk1, stronger effect = lower value 1 | locus YJL154C, strain vps35, stronger effect = lower value 1 | locus YJL166W, strain qcr8, stronger effect = lower value 0.919 | locus YJR066W, strain TOR1, stronger effect = lower value 0.885
active: locus YBR021W, strain FUR4, stronger effect = lower value 0.518 | locus YBR229C, strain ROT2, stronger effect = lower value 0.548 | locus YBR231C, strain swc5, stronger effect = lower value 0.895 | locus YCL029C, strain bik1, stronger effect = lower value 0.616 | locus YDL035C, strain GPR1, stronger effect = lower value 0.238 | locus YDL074C, strain BRE1, stronger effect = lower value 0.313 | locus YDL101C, strain DUN1, stronger effect = lower value 0.256 | locus YDL134C, strain PPH21, stronger effect = lower value 0.235 | locus YDL192W, strain arf1, stronger effect = lower value 0.66 | locus YDR069C, strain doa4, stronger effect = lower value 0.845 | locus YDR101C, strain arx1, stronger effect = lower value 0.747 | locus YDR162C, strain NBP2, stronger effect = lower value 0.155 | locus YDR318W, strain mcm21, stronger effect = lower value 0.721 | locus YDR388W, stronger effect = lower value 0.776 | locus YDR502C, strain sam2, stronger effect = lower value 0.674 | locus YEL061C, strain CIN8, stronger effect = lower value 0.406 | locus YER015W, strain faa2, stronger effect = lower value 0.909 | locus YER155C, strain BEM2, stronger effect = lower value 0.544 | locus YER167W, strain BCK2, stronger effect = lower value 0.545 | locus YGL086W, strain mad1, stronger effect = lower value 0.67 | locus YGL173C, strain kem1, stronger effect = lower value 0.887 | locus YGL248W, strain PDE1, stronger effect = lower value 0.257 | locus YGR078C, strain PAC10, stronger effect = lower value 0.457 | locus YGR135W, strain pre9, stronger effect = lower value 0.586 | locus YGR252W, strain gcn5, stronger effect = lower value 0.557 | locus YHR079C, strain IRE1 (second series), stronger effect = lower value 0.722 | locus YHR094C, strain hxt1, stronger effect = lower value 0.888 | locus YHR129C, strain ARP1, stronger effect = lower value 0.457 | locus YHR200W, strain rpn10, stronger effect = lower value 0.724 | locus YIL066C, strain RNR3, stronger effect = lower value 0.227 | locus YIL073C, strain SPO22, stronger effect = lower value 0.137 | locus YIR030C, strain dcg1, stronger effect = lower value 0.811 | locus YJL134W, strain LCB3, stronger effect = lower value 0.677 | locus YJL164C, strain tpk1, stronger effect = lower value 0.91 | locus YJL168C, strain set2, stronger effect = lower value 0.916 | locus YJL187C, strain SWE1 (second series), stronger effect = lower value 0.161 | locus YJR043C, strain POL32, stronger effect = lower value 0.255 | locus YJR075W, strain HOC1, stronger effect = lower value 0.468
0.145 (active) and 0.912 (inactive): locus YJL095W, strain BCK1, stronger effect = lower value
0.197 (active) and 0.903 (inactive): locus YHR030C, strain SLT2, stronger effect = lower value
